As a reminder, the inhibition is the change of the read-out against control, counted positive when it falls.

Consider 14 molecules from PubChem BioAssay.

Structures are written as SMILES. The source made the active and inactive calls.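 Rule for the calls, unless noted: active = inhibition of the reporter signal at or above 50%; inactive = inhibition below 50%.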

Experiment [1] can be described thus: inhibitors of TNFa-induced NFkB p65 translocation, primary screen, imaging, HUVEC, MLSMR starter and 10KST1 sets (AID 438;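 active = inhibition above 20% together with a positive visual image hit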;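 note: compound added about 3h40 before a 20 min TNFalpha stimulation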;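 for inhibition: signal is the nuclear over cytoplasmic p65 intensity ratio per well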). Particulars: HUVEC TNFa-induced p65 nuclear translocation; cell count: measured here: nuclei count (cytotoxicity indicator), at 2.08 µM; inhibition: at 2 µM, stronger effect = higher value, 0% TNFa-plus-vehicle, 100% no-TNFa wells.
The nature of experiment [2]: inhibitors of mutant huntingtin aggregation, primary screen, imaging, exon1htt(103Q)mCFP cells, high-content imaging (AID 483;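 active = visual image review flags a hit and inhibition of aggregation exceeds 20%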;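 note: compound exposure lasted 3 days before fixation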;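 for nuclei count: percent of the per-plate median nuclei count of sample wells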). The conditions noted are these: exon1htt(103Q)mCFP cell line, aggregate imaging, at 2 µM; inhibition of aggregation: stronger effect = higher value; nuclei count: measured here: cell count, toxicity.
Experiment [3] is described as follows: inhibitors of E-selectin induction by TNFa, primary screen, imaging, HUVEC, immunofluorescence, MLSMR starter and 10KST1 sets (AID 487;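 active = visually confirmed hit in the image check and inhibition above 20%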;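 for inhibition: signal is fraction of cell area covered by stained E-selectin grains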;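 for nuclei count: 100% = median nuclei count of all wells on the same plate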). The conditions noted are these: HUVEC TNFalpha-induced E-selectin immunofluorescence imaging, at 2 µM; inhibition: stronger effect = higher value; nuclei count: measured here: cell number, toxicity.
For experiment [4], the target named is Voltage-gated potassium channel subunit beta-2 (Rattus norvegicus) (UniProt P62483). The experiment is described as follows: KvBeta enzyme negative modulators, primary screen, biochemical, NADPH fluorescence (AID 622;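 active = fluorescence slope higher than the sample average by over 3 SD, cut at about -0.22 in these data, passing the limit was not always enough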;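 note: slope of raw intensity against log time taken from 70 to 1610 s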). The conditions noted are these: recombinant KvBeta, 4-cyanobenzaldehyde reduction, at 10 µM, stronger effect = higher value.
Chain of Voltage-gated potassium channel subunit beta-2 (Rattus norvegicus) (P62483 whole entry, looked up): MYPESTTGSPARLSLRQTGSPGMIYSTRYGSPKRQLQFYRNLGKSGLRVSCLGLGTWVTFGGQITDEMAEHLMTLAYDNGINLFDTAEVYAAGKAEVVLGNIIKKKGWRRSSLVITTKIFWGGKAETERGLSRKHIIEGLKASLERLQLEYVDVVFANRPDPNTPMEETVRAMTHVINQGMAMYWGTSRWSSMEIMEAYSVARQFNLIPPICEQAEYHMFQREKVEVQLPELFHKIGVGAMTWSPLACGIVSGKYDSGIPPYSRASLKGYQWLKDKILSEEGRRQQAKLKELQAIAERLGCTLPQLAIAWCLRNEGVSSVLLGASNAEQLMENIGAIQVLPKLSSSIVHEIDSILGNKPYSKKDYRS
For experiment [5] the target is unchanged. The experiment is described as follows: KvBeta positive modulators, primary screen, biochemical, NADPH fluorescence (AID 623;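 active = NADPH fluorescence slope more negative than the mean of all samples by about 3 SD, 99.7% confidence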;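 note: fluorescence intensity change per second fitted from 20 to 320 s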). The conditions noted are these: Recombinant KvBeta, NADPH fluorescence decrease slope, 10 min; at 10 µM; stronger effect = lower value.
Experiment [6] deals with Alpha-2C adrenergic receptor (Homo sapiens) (UniProt P18825). The experiment is described as follows: modulators of alpha2C/GIRK thallium flux, primary screen, cell-based, HEK293 alpha2C/GIRK1/2 (AID 624;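 active = fluorescence slope after compound addition differing from the mean of all screened samples at 99.7% confidence, in either direction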;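 note: slope of fluorescence ratio to pre-addition baseline per second over 15 to 24 s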). The conditions noted are these: thallium flux BTC fluorescence, at 10 µM, actives lie on both sides.
Chain of Alpha-2C adrenergic receptor (Homo sapiens) (P18825 whole entry, looked up): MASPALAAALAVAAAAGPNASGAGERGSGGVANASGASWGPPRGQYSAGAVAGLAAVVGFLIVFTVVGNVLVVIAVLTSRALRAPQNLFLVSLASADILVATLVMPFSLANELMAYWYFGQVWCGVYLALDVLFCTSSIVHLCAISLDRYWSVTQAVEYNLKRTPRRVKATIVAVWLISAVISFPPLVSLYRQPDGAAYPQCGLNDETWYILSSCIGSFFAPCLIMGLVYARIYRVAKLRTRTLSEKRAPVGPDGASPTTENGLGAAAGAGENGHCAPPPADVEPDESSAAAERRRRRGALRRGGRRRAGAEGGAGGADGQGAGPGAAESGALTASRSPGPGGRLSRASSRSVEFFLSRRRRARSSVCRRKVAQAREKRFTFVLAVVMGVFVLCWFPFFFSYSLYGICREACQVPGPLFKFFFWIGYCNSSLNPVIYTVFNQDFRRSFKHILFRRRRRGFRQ
Experiment [7] can be described thus: inhibitors of Sendai virus-induced IRF3 signaling, primary screen, TLR/RLR signaling modifier project, cell-based, Sendai virus stimulus, luciferase, 10K MLSCN set (AID 602276;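 active = inhibition at or above 50% at 10 µM; inactive = inhibition below 50%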;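 note: firefly luciferase from ISG56 promoter only with Renilla not read in this screen; 0% = Sendai virus plus DMSO and 100% = medium plus DMSO without virus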). Particulars: HEK293 RL24 IRF3 luciferase reporter, at 10 µM, stronger effect = higher value. (In general: A reporter such as luciferase makes a cellular process visible.)
Experiment [8] can be described thus: inhibitors of poly I:C-induced TLR3 signaling, primary screen, cell-based, poly I:C stimulus, luciferase, 10K MLSCN set (AID 602277). Particulars: HEK293-TLR3 RL24 IRF3 luciferase reporter, at 10 µM, stronger effect = higher value.

Turning to `Cc1oc(-c2ccccc2Cl)nc1CSCC(=O)N1CCCC1`, in experiment [1], the cell count stood at 319. For the same molecule, the inhibition in experiment [1] is 9.3% (inactive); in experiment [3] it was 62.6% (active); in experiment [7] it was -10.3% (inactive); in experiment [8], 8.17% (inactive). In addition, the inhibition of aggregation in experiment [2] was 19.4% (inactive). Also, the nuclei count in experiment [2] came to 91.6%; in experiment [3], 102%. Moreover, the fluorescence slope in experiment [4] is -0.572 (inactive). For the same molecule, the NADPH fluorescence slope in experiment [5] is 5.9e-06 (inactive). The slope in experiment [6] was 0.00514 (inactive).

Turning to `Cc1ccc2cccc(SCC(=O)N3CCOCC3)c2n1`, in experiment [1], the cell count worked out at 286. In addition, the inhibition in experiment [1] was -6.7% (inactive); in experiment [3], -45.8% (inactive); in experiment [7] it was 6.65% (inactive); in experiment [8], 31.6% (inactive). Also, in experiment [2], the inhibition of aggregation is 28% (inactive). Also, the nuclei count in experiment [2] stood at 72.7%; in experiment [3], 105%. Further, the fluorescence slope in experiment [4] is -0.327 (inactive). Also, in experiment [5], the NADPH fluorescence slope is 7.7e-06 (inactive). Further, the slope in experiment [6] was 0.00384 (inactive).

Turning to `O=C(CN1CCC(O)(c2ccc3c(c2)OCO3)CC1)OC1CCCCC1`, in experiment [1], the cell count turned out to be 459. Also, the inhibition was -3.6% (inactive) in experiment [1], -55.1% (inactive) in experiment [3], 8.26% (inactive) in experiment [7] and 15.6% (inactive) in experiment [8]. Moreover, the inhibition of aggregation in experiment [2] is 28.4% (inactive). Moreover, the nuclei count in experiment [2] worked out at 67.8%; in experiment [3], 99.5%. In addition, in experiment [4], the fluorescence slope was -0.313 (inactive). Moreover, the NADPH fluorescence slope in experiment [5] is -4.7e-05 (inactive). Besides, the slope in experiment [6] is 0.00487 (inactive).

Consider `CCOC(=O)CN(C(=O)CSc1nnc(-c2ccncc2)n1CCCN(C)C)c1ccccc1`, for which, in experiment [1], the cell count turned out to be 570. Moreover, the inhibition in experiment [1] is -11.3% (inactive); in experiment [3], -14.2% (inactive); in experiment [7], 14.2% (inactive); in experiment [8] it was 30.4% (inactive). The inhibition of aggregation in experiment [2] is 12.2% (inactive). The nuclei count in experiment [2] was 89.1%; in experiment [3] it was 92.8%. The fluorescence slope in experiment [4] is -0.615 (inactive). Also, the NADPH fluorescence slope in experiment [5] was -1.7e-05 (inactive). Moreover, in experiment [6], the slope is 0.00606 (inactive).

Consider `c1ccc2c(c1)sc1nnnn12`, for which the cell count in experiment [1] was 375. Further, the inhibition in experiment [1] was -2.1% (inactive); in experiment [3], -109% (inactive); in experiment [7], 18% (inactive); in experiment [8], 27.2% (inactive). In addition, in experiment [2], the inhibition of aggregation was -24.6% (inactive). In addition, the nuclei count in experiment [2] was 112%; in experiment [3], 115%. Further, the fluorescence slope in experiment [4] is -0.555 (inactive). Besides, in experiment [5], the NADPH fluorescence slope was -7.2e-05 (inactive). Further, the slope in experiment [6] was 0.00357 (inactive).

With `CCOC(=O)c1sc(NC(=O)CSc2nnc3c4ccccc4n(CC)c3n2)nc1C`, in experiment [1], the cell count was 478. Further, the inhibition in experiment [1] is 1.6% (inactive); in experiment [3], -6.3% (inactive); in experiment [7], -6.56% (inactive); in experiment [8], 7.93% (inactive). Moreover, in experiment [2], the inhibition of aggregation is 6.7% (inactive). Also, the nuclei count in experiment [2] worked out at 106%; in experiment [3], 110%. The fluorescence slope in experiment [4] was -0.333 (inactive). Besides, in experiment [5], the NADPH fluorescence slope is -1.9e-05 (inactive). For the same molecule, in experiment [6], the slope is 0.00568 (inactive).

With `COc1ccc(OC)c(S(=O)(=O)N2CCN(c3c(C)cccc3C)CC2)c1`, the cell count in experiment [1] was 622. In addition, the inhibition in experiment [1] is 1.1% (inactive); in experiment [3], -9.3% (inactive); in experiment [7], 9.96% (inactive); in experiment [8], 30.5% (inactive). Also, the inhibition of aggregation in experiment [2] is 30.2% (inactive). For the same molecule, the nuclei count in experiment [2] worked out at 111%; in experiment [3] it was 102%. For the same molecule, the fluorescence slope in experiment [4] is -0.541 (inactive). In experiment [5], the NADPH fluorescence slope was -4.7e-05 (inactive). Also, in experiment [6], the slope was 0.00796 (inactive).

On to `COC(=O)C1=C(CSCc2ccco2)NC(=O)NC1c1cc(C)ccc1C` (centres undefined), for which, in experiment [1], the cell count was found to be 369. In addition, the inhibition in experiment [1] is -10.5% (inactive); in experiment [3] it was -20.5% (inactive); in experiment [7] it was -3.03% (inactive); in experiment [8], -1.57% (inactive). In addition, in experiment [2], the inhibition of aggregation is -15.1% (inactive). In addition, the figures for the nuclei count in experiment [2] and in experiment [3] were 115% and 109%, respectively. In addition, in experiment [4], the fluorescence slope was -0.423 (inactive). In experiment [5], the NADPH fluorescence slope was 3.5e-05 (inactive). Also, in experiment [6], the slope is 0.00488 (inactive).

Turning to `c1ccc(N2CCN(Cc3cn4cccnc4n3)CC2)cc1`, the cell count in experiment [1] stood at 683. Also, the inhibition in experiment [1] was -18.4% (inactive); in experiment [3] it was -36.1% (inactive); in experiment [7], 8.99% (inactive); in experiment [8] it was 18.5% (inactive). Also, the inhibition of aggregation in experiment [2] was -18.4% (inactive). The nuclei count in experiment [2] turned out to be 107%; in experiment [3], 101%. The fluorescence slope in experiment [4] is -0.494 (inactive). Besides, in experiment [5], the NADPH fluorescence slope is -4e-06 (inactive). Further, the slope in experiment [6] was 0.00602 (inactive).

Regarding `O=C(COC(=O)c1ccccc1Oc1ccccc1)NC1CCS(=O)(=O)C1` (centres undefined), the cell count in experiment [1] was 33. Moreover, the inhibition in experiment [1] was 74.9% (active); in experiment [3], -124% (inactive); in experiment [7], 8.04% (inactive); in experiment [8], -20% (inactive). Besides, in experiment [2], the inhibition of aggregation is 0% (inactive). The nuclei count amounted to 95.2% in experiment [2] and 116% in experiment [3]. The fluorescence slope in experiment [4] was -0.521 (inactive). Also, the NADPH fluorescence slope in experiment [5] is -1.6e-05 (inactive). Moreover, in experiment [6], the slope was 0.00666 (inactive).

On to `Cc1ccc(C(C)C)c(OCCn2c(=O)oc3ccccc32)c1`, for which the cell count in experiment [1] is 540. For the same molecule, the inhibition was -5.9% (inactive) in experiment [1], -32.5% (inactive) in experiment [3], -13.6% (inactive) in experiment [7] and -27.2% (inactive) in experiment [8]. Besides, the inhibition of aggregation in experiment [2] was 0.7% (inactive). Also, the nuclei count stood at 89.4% in experiment [2] and 77.7% in experiment [3]. Further, the fluorescence slope in experiment [4] was -0.416 (inactive). In addition, the NADPH fluorescence slope in experiment [5] is 2.5e-05 (inactive). Besides, the slope in experiment [6] is 0.00298 (inactive).

Consider `COc1ccccc1C1CC(c2ccc(C)cc2)Nc2ncnn21` (centres undefined), for which the cell count in experiment [1] is 332. For the same molecule, the inhibition in experiment [1] was 0.7% (inactive); in experiment [3], -37.9% (inactive); in experiment [7] it was -7.75% (inactive); in experiment [8] it was -0.278% (inactive). Further, the inhibition of aggregation in experiment [2] was -31.6% (inactive). Moreover, the nuclei count in experiment [2] was determined as 109%; in experiment [3], 119%. Further, the fluorescence slope in experiment [4] is -0.425 (inactive). For the same molecule, the NADPH fluorescence slope in experiment [5] was 4.9e-05 (inactive). Further, the slope in experiment [6] was 0.00745 (inactive).

With `COc1ccc(Br)cc1CNC(=O)C1CCCN(S(C)(=O)=O)C1` (centres undefined), the cell count in experiment [1] was determined as 949. For the same molecule, the inhibition is -7.5% (inactive) in experiment [1], -129% (inactive) in experiment [3], 5.73% (inactive) in experiment [7] and 33.6% (inactive) in experiment [8]. The inhibition of aggregation in experiment [2] is -7.3% (inactive). Moreover, the nuclei count in experiment [2] worked out at 114%; in experiment [3], 113%. In experiment [4], the fluorescence slope is -0.362 (inactive). In experiment [5], the NADPH fluorescence slope is -5.7e-05 (inactive). Also, in experiment [6], the slope was 0.00566 (inactive).

Turning to `CC(C)NC(=O)c1ccc2c(c1)nnn2C`, the cell count in experiment [1] stood at 836. Also, the inhibition was 8.2% (inactive) in experiment [1], -59.5% (inactive) in experiment [3], -4.12% (inactive) in experiment [7] and 11.6% (inactive) in experiment [8]. For the same molecule, the inhibition of aggregation in experiment [2] was 4.8% (inactive). Besides, the nuclei count is 104% in experiment [2] and 116% in experiment [3]. Besides, the fluorescence slope in experiment [4] was -0.471 (inactive). The NADPH fluorescence slope in experiment [5] was 2.3e-05 (inactive). Besides, in experiment [6], the slope is 0.0055 (inactive).
